Measurements taken from PubChem BioAssay AID651548 (Broad Institute, 2012).
Out of some 57,000 compounds screened, about 200 (0.35%) were called active.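 Rule for the calls: active = mean inhibition of replicates at least 50% and every single replicate also reaching 50%; inconclusive = mean inhibition at least 50% but some replicate falls below 50%; inactive = mean inhibition under 50%.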 The sample as a whole holds a higher share of actives than the screen did.

target: Histone-lysine N-methyltransferase EZH2 (Homo sapiens) (UniProt Q15910); experiment: EZH2/PRC2 methyltransferase inhibitors, primary screen, biochemical, DELFIA time-resolved fluorescence, single point (AID 651548); details: PRC2 H3K27 methylation, DELFIA TRF, 1 h; at 12.5 µM; hits give high values;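 note: dimethyl H3K27 on biotinylated H3 21-44 peptide detected by antibody; plate controls were median neutral control wells for no effect and median positive control wells for full effect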
Sequence (Q15910 whole entry, looked up): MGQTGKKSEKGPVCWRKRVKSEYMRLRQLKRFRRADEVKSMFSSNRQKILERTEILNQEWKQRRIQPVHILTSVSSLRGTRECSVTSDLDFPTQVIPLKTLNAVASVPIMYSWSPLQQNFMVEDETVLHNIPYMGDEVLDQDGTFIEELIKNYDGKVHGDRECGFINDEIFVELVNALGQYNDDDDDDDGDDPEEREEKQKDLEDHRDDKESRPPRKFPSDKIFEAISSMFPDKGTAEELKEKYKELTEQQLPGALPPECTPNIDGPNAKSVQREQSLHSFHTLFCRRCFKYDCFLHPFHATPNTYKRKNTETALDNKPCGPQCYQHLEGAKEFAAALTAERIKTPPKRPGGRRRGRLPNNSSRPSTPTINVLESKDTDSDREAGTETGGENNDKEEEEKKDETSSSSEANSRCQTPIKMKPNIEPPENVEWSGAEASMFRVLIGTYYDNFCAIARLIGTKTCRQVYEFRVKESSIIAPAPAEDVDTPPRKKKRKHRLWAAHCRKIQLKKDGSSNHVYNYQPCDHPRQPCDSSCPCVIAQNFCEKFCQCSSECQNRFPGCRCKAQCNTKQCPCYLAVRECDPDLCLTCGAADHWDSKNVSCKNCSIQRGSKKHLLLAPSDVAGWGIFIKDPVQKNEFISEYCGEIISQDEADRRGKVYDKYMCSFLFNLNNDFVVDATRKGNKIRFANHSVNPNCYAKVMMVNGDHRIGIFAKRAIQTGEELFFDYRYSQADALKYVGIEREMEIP

inhibition, inactive:
O=S(=O)(N[C@@H]1CC[C@@H](CCn2cc(-c3ccccn3)nn2)O[C@@H]1CO)c1cccc(Cl)c1 1.97%, O=C(C[C@H]1C=C[C@H](NC(=O)c2cnccn2)[C@@H](CO)O1)NCc1ccccc1F 4.44%, CN1CCN(C(=O)c2cc3c(c(-c4cccc(-c5ccc(C(=O)N(C)C)cc5)c4)n2)[C@@H](CCO)N([S@](=O)C(C)(C)C)C3)CC1 -12.8%, C[C@H](CO)N1C[C@H](C)[C@@H](CN(C)C(=O)c2ccccc2)OCCCC[C@H](C)Oc2ccc(NC(=O)c3ccccc3)cc2C1=O -18.6%, CCC(=O)Nc1ccc2c(c1)C(=O)N(C)C[C@H](OC)[C@@H](C)CN(C(=O)c1cnccn1)[C@@H](C)CO2 11.1%, C[C@@H]1CN([C@H](C)CO)S(=O)(=O)c2ccc(-c3ccccc3)cc2O[C@H]1CN(C)C(=O)C1CCC1 -4.42%, CO[C@@H]1CN(C)C(=O)c2cc(NC(=O)c3ccc(F)cc3)ccc2OC[C@H](C)NC[C@@H]1C 8.13%, CO[C@@H]1CN(C)C(=O)c2cc(NC(=O)c3cnccn3)ccc2OC[C@@H](C)N(C(=O)C2CC2)C[C@@H]1C 3.91%, CO[C@@H]1CN(C)C(=O)c2ccc(NC(=O)C3CC3)cc2OC[C@@H](C)N(Cc2ccncc2)C[C@@H]1C 8.95%, C[C@@H]1CN([C@@H](C)CO)C(=O)c2cc(Br)cnc2O[C@H]1CN(C)Cc1ccc(-c2ccccc2)cc1 32.3%, O=C(NCC[C@H]1CC[C@@H](NC(=O)c2ccncc2)[C@@H](CO)O1)Nc1ccc(Cl)cc1 1.17%, CO[C@@H]1CN(C)C(=O)c2ccc(NC(=O)C3CCC3)cc2OC[C@H](C)N(C(=O)CN(C)C)C[C@H]1C 0.087%, O=C(C[C@H]1C=C[C@H](NC(=O)c2cccc(F)c2)[C@@H](CO)O1)NCc1ccc(Oc2ccccc2)cc1 -0.132%, COc1cccc(NC(=O)Nc2ccc3c(c2)OC[C@@H](C)NC[C@@H](C)[C@H](OC)CN(C)C3=O)c1 -3.01%, CO[C@@H]1CN(C)C(=O)c2ccc(NC(=O)c3ccccn3)cc2OC[C@@H](C)N(C(=O)C2CCCCC2)C[C@H]1C -0.858%, O=S(=O)(NCC[C@H]1CC[C@@H](NS(=O)(=O)c2ccccc2Cl)[C@@H](CO)O1)c1ccc(Cl)cc1 -8.5%, O=C(C[C@@H]1C[C@@H]2c3cc(NC(=O)NC4CCCC4)ccc3O[C@@H]2[C@H](CO)O1)NCC(F)(F)F 3.2%, CCC(=O)N(C)C[C@H]1Oc2cc(C#CC3CCCC3)ccc2S(=O)(=O)N([C@H](C)CO)C[C@@H]1C 10%, CO[C@@H]1CN(C)C(=O)c2ccc(NC(=O)Nc3c(C)noc3C)cc2OC[C@@H](C)N(C(=O)Nc2cccc(Cl)c2)C[C@H]1C -3.56%, CO[C@@H]1CN(C)C(=O)c2cc(NS(=O)(=O)c3ccc(Cl)cc3)ccc2OC[C@H](C)NC[C@@H]1C 3.36%, CO[C@@H]1CN(C)C(=O)c2cc(NC(=O)c3ccno3)ccc2OC[C@@H](C)N(S(C)(=O)=O)C[C@@H]1C 4.22%, O=C(C[C@@H]1CC[C@@H](NC(=O)C2CC2)[C@H](CO)O1)NCc1ccncc1 9.6%, CO[C@H]1CN(C)C(=O)c2cc(NS(=O)(=O)CC(F)(F)F)ccc2OC[C@H](C)N(C(=O)c2ccc3c(c2)OCO3)C[C@H]1C 13%
